This note sets out measurements from PubChem BioAssay.

Inconclusive results are not listed. Activity calls are given as the source filed them.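 How the source made its calls, unless noted: active means response below a set limit, under 55% cells CD8-positive and vesicle-bound, and CD8 cells' 90th-percentile brightness under 279; inactive means the rest.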

Assay [1] can be described thus: rapamycin-like changes in RPL19A-GFP expression – cell-based, S. cerevisiae, multiplex flow cytometry, primary screen (AID 1862; in the data active means percent of DMSO control GFP below about 86%;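 further: lower values mimic rapamycin by blocking the RPL19A rise seen in DMSO cells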). As to conditions: S. cerevisiae RPL19A-GFP strain, flow cytometry fluorescence, 3 h; at 10 µM; stronger effect = lower value. Background: Flow cytometry measures light scatter and fluorescence of single cells or particles in a stream.
The nature of assay [2]: TOR pathway GLN3 branch reporter MEP2-GFP changes – S. cerevisiae, multiplex flow cytometry, primary screen (AID 1867;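 active means GFP response, as percent of the DMSO control, above the screen-wide mean plus 3 SD, about 139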;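 further: median GFP channel fluorescence of barcode-gated MEP2-GFP cells measured by flow cytometry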). As to conditions: S. cerevisiae MEP2-GFP strain, 3 h, at 10 µM, stronger effect = higher value, 100% means same as DMSO wells.
Assay [3] in a line: TOR pathway RTG branch CIT2 reporter changes – S. cerevisiae, GFP fusion, multiplex flow cytometry, primary screen (AID 1870;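 active means percent response above a set limit, the screen-wide mean plus 3 SD, cut at about 130% in these data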;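 further: barcoded CIT2-GFP strain pooled with four other GFP strains with rapamycin as positive control; median GFP fluorescence per well over plate mean of DMSO wells so 100% = DMSO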). As to conditions: S. cerevisiae CIT2-GFP expression, 3 h, at 10 µM, stronger effect = higher value.
Assay [4] in a line: TOR pathway LAP4-GFP level changes – S. cerevisiae, multiplex flow cytometry, primary screen (AID 1873;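 active means GFP signal, as percent of the solvent control, above the screen mean plus 3 SD, about 149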). As to conditions: S. cerevisiae LAP4-GFP expression, 3 h, at 10 µM, stronger effect = higher value.
A short description of assay [5]: yeast AGP1-GFP level changes, GLN3 branch – cell-based, multiplex flow cytometry, S. cerevisiae, primary screen (AID 1887;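 active means GFP signal above the screen-wide mean plus 3 SD, that is over about 124.5% of the solvent control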;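 further: AGP1-GFP fusion strain of S. cerevisiae within a five-strain barcoded multiplex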). As to conditions: 3 h, at 10 µM, stronger effect = higher value.
A short description of assay [6]: reduced mouse 2C T cell binding to pMHC/ICAM-1 vesicles – MLPCN validation set, flow cytometry, LFA-1/ICAM-1 modulator project, pilot screen (AID 2523).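 On vesicle binding response: mean PE anti-B7-1 fluorescence of CD8+ cells relative to row control; 100% = QL9-loaded vesicles with DMSO vehicle in the same plate row.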 As to conditions: 2C mouse CD8+ T cells, at 7 µM, stronger effect = lower value; double positive events: measured here: CD8+/vesicle+ event percentage.
Assay [7] has as its target Integrin beta-1 (Homo sapiens) + Integrin alpha-4 (Homo sapiens) (UniProt P13612+P05556). As to the kind of experiment: alpha4beta1 integrin LIBS antibody binding reduction – U937 cells, HUTS-21 mAb, flow cytometry, validation set, VLA-4 allosteric modulator project, pilot screen (AID 2674;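 active means inhibition above 50%, about 3 SD of the validation set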;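 further: antibody binding induced by the VLA-4 ligand LDV present at three times its Kd; 0% = LDV ligand with antibody and no compound and 100% = antibody without LDV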). As to conditions: HUTS-21 LIBS mAb binding, at 6.7 µM, stronger effect = higher value, binding induced by LDV ligand.

Assay [8] can be described thus: calorie-restriction mimetic ROS inhibitors, yeast – validation compound set, pilot screen (AID 2706;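 active means superoxide response below 65% of plate, a cut near 3 SD across the whole screen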;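 further: yeast exposed to compound for one week at 30 degrees C before staining; 100% = mean of all compound wells on the same plate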). As to conditions: S. cerevisiae aging, superoxide DHE fluorescence; at 10 µM, stronger effect = lower value.
Assay [9] addresses Beta-adrenergic receptor kinase 1 (Homo sapiens) (UniProt P25098). As to the kind of experiment: GRK2 binders displacing RNA aptamer, biochemical, validation, human GRK2, bead flow cytometry (AID 488806;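 active means aptamer binding inhibition above 30%, about 3 SD of noise from non-fluorescent compounds; inactive means inhibition at or below 30%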). As to conditions: bead-bound GRK2, FAM-aptamer displacement, at 10 µM, stronger effect = higher value.
Assay [10] deals with AP-2 complex subunit beta (Homo sapiens) (UniProt P63010). Nature of the assay: beta-arrestin/AP2 interaction blockers – biochemical, validation set, GST-AP2 beads, flow cytometry, pilot screen (AID 504541;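 active means inhibition above 54%, about 3 SD of non-fluorescent compounds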;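 further: AP2 carries R879A mutation and is captured from E. coli lysate; bead-bound FITC arrestin peptide fluorescence measuring arrestin peptide binding to AP2; 0% = DMSO wells and 100% = excess unlabeled arrestin peptide control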). As to conditions: FITC arrestin peptide, at 10 µM, stronger effect = higher value, AP2 beta2 appendage fragment, R879A mutant.
A short description of assay [11]: cytosolic pH regulators acting via V-ATPase – S. cerevisiae, pHLuorin, HTS validation (AID 504600; in the data active means response above about 15%;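 further: plate controls were DMSO for no effect and reference compound for full effect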). As to conditions: V-ATPase proton transport, at 10 µM, stronger effect = higher value.
Assay [12] has as its system anti-desmoglein-3 scFv antibody binding to human DSG3. As to the kind of experiment: blockers of pathogenic pemphigus antibody–desmoglein-3 binding – biochemical, validation compound set, bead-based, flow cytometry, pilot screen (AID 588368;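 active means binding below the plate cutoff, the plate median minus 3 SD, with a reading above zero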;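 further: signal is the median channel fluorescence of bead-bound GFP antibody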). As to conditions: Protein G beads, DSG3-Fc, scFv-GFP binding, at 10 µM, stronger effect = lower value.
Assay [13] in a line: Nile Red efflux blockade in pump-expressing yeast – validation compound set, multiplex, phenotypic, pilot screen (AID 588506;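 active means efflux inhibition above 0.42, the validation set average plus 4 SD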;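 further: Nile Red retained in cells so higher fluorescence means more efflux inhibition; 0 = negative control wells and 1 = enniatin B 25 µM full block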). As to conditions: S. cerevisiae pump-expressing triplex, Nile Red efflux flow cytometry; at 10 µM; stronger effect = higher value; the pumps come from Candida albicans.
Assay [14] has as its target ATP-binding cassette sub-family B member 6 (Homo sapiens) (UniProt Q9NP58). As to the kind of experiment: blockers of ABCB6-driven porphyrin uptake – K562-ABCB6 cells, flow cytometry, validation set, pilot screen (AID 588550;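 active means inhibition above the screen-wide mean plus 3 SD, about 51%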;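 further: 0% = DMSO wells and 100% = benzethonium chloride 70 µM positive control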). As to conditions: K562-ABCB6 porphyrin accumulation, 1 h, at 10 µM, stronger effect = higher value.
The nature of assay [15]: AML differentiation inducers, ER-HoxA9 marrow cells – cell-based, GFP/MAC1 double positive, flow cytometry, validation set, primary screen (AID 588685;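 active means differentiation response of at least 50%, scaled between solvent and reference control, from cells with both markers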;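 further: compound exposure lasts four days before antibody staining and flow analysis; 0% = DMSO wells and 100% = 5 µM fulvestrant positive control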). As to conditions: stronger effect = higher value, normalized: vehicle 0, fulvestrant 100.

Chain of AP-2 complex subunit beta (Homo sapiens) (P63010 whole entry, looked up, the tested form may be a part, one chain of several): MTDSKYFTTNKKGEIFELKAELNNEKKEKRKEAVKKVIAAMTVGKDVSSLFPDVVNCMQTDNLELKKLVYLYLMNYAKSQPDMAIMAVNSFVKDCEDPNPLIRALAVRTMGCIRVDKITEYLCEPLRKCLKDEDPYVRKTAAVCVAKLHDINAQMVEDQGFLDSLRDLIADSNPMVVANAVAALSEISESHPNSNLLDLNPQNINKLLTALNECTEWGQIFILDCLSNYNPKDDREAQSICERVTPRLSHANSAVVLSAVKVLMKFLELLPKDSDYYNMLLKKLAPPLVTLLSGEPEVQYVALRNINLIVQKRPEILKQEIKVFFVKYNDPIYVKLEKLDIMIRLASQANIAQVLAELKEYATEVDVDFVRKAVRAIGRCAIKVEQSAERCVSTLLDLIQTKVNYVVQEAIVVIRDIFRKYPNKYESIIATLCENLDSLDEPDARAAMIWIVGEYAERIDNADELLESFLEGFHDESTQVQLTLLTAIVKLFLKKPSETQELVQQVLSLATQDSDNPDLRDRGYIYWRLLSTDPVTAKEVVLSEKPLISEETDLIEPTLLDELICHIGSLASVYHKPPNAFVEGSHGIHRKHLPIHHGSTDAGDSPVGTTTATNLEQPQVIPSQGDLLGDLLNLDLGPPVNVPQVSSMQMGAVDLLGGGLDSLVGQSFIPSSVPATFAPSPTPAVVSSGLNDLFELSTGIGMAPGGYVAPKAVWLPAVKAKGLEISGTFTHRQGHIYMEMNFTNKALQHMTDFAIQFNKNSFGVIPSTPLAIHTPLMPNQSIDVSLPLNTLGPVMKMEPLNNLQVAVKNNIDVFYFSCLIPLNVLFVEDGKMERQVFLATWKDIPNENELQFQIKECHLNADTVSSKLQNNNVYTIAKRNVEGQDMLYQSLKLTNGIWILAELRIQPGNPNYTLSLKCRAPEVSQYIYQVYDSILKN
Chain of Beta-adrenergic receptor kinase 1 (Homo sapiens) (P25098 whole entry, looked up): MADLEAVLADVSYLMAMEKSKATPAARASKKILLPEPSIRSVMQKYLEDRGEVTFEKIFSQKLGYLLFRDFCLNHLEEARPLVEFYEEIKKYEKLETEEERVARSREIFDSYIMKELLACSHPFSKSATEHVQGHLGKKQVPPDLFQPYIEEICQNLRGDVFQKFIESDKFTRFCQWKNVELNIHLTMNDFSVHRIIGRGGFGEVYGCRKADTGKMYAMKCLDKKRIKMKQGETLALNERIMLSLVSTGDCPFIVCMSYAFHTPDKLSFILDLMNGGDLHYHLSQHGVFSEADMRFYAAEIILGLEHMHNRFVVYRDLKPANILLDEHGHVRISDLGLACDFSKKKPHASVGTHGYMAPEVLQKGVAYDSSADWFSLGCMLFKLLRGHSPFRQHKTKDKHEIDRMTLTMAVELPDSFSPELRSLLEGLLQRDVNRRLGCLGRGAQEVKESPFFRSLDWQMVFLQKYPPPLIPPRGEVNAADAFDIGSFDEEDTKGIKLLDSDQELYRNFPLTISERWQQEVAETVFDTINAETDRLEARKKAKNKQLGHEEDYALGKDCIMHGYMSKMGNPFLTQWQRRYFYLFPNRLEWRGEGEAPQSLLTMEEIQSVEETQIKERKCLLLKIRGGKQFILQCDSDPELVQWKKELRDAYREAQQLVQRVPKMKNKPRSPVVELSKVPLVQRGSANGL
Chain of ATP-binding cassette sub-family B member 6 (Homo sapiens) (Q9NP58 whole entry, looked up): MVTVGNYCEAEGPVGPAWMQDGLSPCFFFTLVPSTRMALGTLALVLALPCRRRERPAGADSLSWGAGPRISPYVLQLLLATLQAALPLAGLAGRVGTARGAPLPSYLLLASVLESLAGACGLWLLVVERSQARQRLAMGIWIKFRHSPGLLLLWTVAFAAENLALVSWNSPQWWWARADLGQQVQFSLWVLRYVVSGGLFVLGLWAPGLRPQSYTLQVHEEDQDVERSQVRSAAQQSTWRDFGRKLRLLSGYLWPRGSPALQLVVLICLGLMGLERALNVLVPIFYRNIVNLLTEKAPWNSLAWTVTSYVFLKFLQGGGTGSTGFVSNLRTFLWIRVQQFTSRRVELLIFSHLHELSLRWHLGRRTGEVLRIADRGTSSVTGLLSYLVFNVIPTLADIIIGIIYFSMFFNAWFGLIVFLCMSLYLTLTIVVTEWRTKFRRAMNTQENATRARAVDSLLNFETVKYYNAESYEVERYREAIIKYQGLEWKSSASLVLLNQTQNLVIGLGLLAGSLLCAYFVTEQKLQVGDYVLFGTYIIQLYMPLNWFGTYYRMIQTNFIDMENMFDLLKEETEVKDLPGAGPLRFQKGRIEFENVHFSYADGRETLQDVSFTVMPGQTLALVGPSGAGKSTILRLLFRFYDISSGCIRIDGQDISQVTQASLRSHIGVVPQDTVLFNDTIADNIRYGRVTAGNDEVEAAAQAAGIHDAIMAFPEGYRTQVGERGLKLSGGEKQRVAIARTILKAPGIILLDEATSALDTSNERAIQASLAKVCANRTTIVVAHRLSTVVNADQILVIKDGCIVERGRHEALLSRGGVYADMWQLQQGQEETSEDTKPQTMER
Chain of Integrin beta-1 (Homo sapiens) + Integrin alpha-4 (Homo sapiens) (P05556 whole entry, looked up): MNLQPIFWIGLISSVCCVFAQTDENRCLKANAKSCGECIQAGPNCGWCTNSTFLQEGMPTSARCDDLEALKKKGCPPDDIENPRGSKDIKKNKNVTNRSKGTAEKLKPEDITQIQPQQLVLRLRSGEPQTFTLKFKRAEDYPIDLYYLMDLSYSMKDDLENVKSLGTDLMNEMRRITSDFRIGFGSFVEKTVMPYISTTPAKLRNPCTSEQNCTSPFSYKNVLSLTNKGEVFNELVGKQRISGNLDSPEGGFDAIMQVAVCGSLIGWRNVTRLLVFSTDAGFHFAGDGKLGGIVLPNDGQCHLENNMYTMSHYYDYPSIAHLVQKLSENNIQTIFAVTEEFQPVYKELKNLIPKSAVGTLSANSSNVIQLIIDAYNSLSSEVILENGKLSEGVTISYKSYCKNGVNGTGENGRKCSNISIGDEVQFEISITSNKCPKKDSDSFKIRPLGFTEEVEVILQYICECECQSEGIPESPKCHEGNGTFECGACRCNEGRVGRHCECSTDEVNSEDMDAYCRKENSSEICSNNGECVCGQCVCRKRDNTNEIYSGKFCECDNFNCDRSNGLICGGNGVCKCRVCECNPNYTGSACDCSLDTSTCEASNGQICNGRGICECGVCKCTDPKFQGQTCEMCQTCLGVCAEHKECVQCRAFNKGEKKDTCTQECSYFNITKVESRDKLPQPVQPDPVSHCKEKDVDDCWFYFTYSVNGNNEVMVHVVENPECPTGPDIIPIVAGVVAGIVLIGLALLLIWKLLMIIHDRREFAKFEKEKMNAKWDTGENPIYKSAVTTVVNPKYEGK
Chain of Integrin beta-1 (Homo sapiens) + Integrin alpha-4 (Homo sapiens) (P13612 whole entry, looked up): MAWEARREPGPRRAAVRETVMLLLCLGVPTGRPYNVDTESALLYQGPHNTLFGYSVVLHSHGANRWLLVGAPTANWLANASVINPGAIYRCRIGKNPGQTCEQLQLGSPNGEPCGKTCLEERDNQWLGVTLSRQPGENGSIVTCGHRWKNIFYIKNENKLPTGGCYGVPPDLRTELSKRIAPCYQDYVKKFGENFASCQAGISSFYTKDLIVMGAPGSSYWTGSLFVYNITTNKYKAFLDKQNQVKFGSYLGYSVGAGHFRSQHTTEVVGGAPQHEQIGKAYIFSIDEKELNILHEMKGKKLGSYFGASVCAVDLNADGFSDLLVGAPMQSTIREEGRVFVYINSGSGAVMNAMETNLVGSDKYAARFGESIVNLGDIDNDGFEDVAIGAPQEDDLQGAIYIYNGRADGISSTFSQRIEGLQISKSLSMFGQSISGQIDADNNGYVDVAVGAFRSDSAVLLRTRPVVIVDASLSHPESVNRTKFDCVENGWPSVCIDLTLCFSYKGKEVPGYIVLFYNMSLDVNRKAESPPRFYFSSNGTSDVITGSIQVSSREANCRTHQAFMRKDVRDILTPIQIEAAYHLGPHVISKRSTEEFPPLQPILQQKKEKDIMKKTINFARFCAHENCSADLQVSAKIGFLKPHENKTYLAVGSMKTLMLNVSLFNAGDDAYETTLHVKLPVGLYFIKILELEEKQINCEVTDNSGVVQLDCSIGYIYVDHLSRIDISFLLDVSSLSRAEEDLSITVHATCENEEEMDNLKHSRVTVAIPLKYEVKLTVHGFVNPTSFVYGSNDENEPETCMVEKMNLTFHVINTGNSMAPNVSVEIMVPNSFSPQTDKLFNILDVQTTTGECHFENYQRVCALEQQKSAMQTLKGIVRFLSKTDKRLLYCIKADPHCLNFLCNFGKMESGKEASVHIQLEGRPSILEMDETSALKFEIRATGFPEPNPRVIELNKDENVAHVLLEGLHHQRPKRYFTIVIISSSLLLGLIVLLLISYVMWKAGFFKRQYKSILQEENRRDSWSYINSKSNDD

`CN(C)c1nc(N(C)C)nc(N(C)C)n1`: the percent of DMSO control GFP in assay [1] was 94.6% (inactive). For the same molecule, the GFP response vs DMSO was 103% (inactive) in assay [2] and 97.4% (inactive) in assay [4]. Besides, the percent response of DMSO control in assay [3] is 97.9% (inactive). In addition, the GFP response, % of DMSO in assay [5] was 94.2% (inactive). In addition, the double positive events in assay [6] was 63%. Also, the vesicle binding response in [6] was 181% (inactive). In addition, the inhibition (commonly the drop in the measured response relative to a control, in per cent) was 5.36% (inactive) in assay [7], 47.8% (inactive) in [10] and 9% (inactive) in [14]. In addition, the superoxide response (% of plate) in assay [8] was 95.5% (inactive). For the same molecule, the aptamer binding inhibition in assay [9] is 0% (inactive). For the same molecule, in [11], the response was -8.12% (inactive). Further, the binding (% of control) in assay [12] was 99.3% (inactive). Moreover, the efflux inhibition (fraction of control) in assay [13] is 0.78 (active). Besides, the differentiation response in assay [15] is 14.3% (inactive).

Take `CC(=O)c1c(N)nc2n(c1=O)CCCCC2`: the percent of DMSO control GFP in assay [1] was 103% (inactive). Moreover, the GFP response vs DMSO in [2] is 102% (inactive); in assay [4] it was 93.3% (inactive). Besides, in [3], the percent response of DMSO control is 108% (inactive). Also, the GFP response, % of DMSO in assay [5] was 102% (inactive). The molecule further displayed a double positive events in [6] of 55.2%. Also, the vesicle binding response in assay [6] was 201% (inactive). Moreover, the inhibition was 14.7% (inactive) in assay [7], 2.65% (inactive) in [10] and 10% (inactive) in assay [14]. Further, the superoxide response (% of plate) in [8] was 94.2% (inactive). Besides, in [9], the aptamer binding inhibition is 4% (inactive). For the same molecule, the response in assay [11] is 0.91% (inactive). The binding (% of control) in assay [12] is 98.7% (inactive). The efflux inhibition (fraction of control) in assay [13] was -0.09 (inactive). Besides, the differentiation response in assay [15] is 9.49% (inactive).

Turning to `C[C@H](CS)C(=O)N1CCC[C@H]1C(=O)O`, in [1], the percent of DMSO control GFP was 106% (inactive). In addition, the GFP response vs DMSO in assay [2] is 98.9% (inactive); in assay [4] it was 96.4% (inactive). The percent response of DMSO control in assay [3] was 109% (inactive). Also, in assay [5], the GFP response, % of DMSO is 102% (inactive). Besides, in [6], the double positive events is 58.6%. Further, the vesicle binding response in assay [6] was 186% (inactive). In addition, the results for the inhibition in assay [7], in assay [10] and in [14] were -2.11% (inactive), -2.44% (inactive) and 8% (inactive), respectively. For the same molecule, the superoxide response (% of plate) in [8] was 97.4% (inactive). The aptamer binding inhibition in [9] was 0% (inactive). Further, the response in assay [11] is -1.86% (inactive). Also, the binding (% of control) in assay [12] was 96.7% (inactive). Moreover, the efflux inhibition (fraction of control) in [13] was -0.16 (inactive). For the same molecule, the differentiation response in [15] was -29.3% (inactive).

With `COC(=O)c1ccc(=O)n(Cc2ccco2)c1`, the percent of DMSO control GFP in assay [1] is 94.7% (inactive). Moreover, the GFP response vs DMSO was 92.8% (inactive) in assay [2] and 92.3% (inactive) in assay [4]. Also, the percent response of DMSO control in assay [3] is 97.9% (inactive). Further, in assay [5], the GFP response, % of DMSO was 96.9% (inactive). This molecule also came in with a double positive events in [6] of 58.2%. Also, the vesicle binding response in assay [6] is 166% (inactive). Further, the inhibition is -6.77% (inactive) in [7], -1.44% (inactive) in [10] and 12% (inactive) in assay [14]. Also, the superoxide response (% of plate) in [8] was 86.5% (inactive). Further, the aptamer binding inhibition in [9] was -2% (inactive). Besides, in assay [11], the response was -0.2% (inactive). In addition, the binding (% of control) in assay [12] is 94.6% (inactive). Further, the efflux inhibition (fraction of control) in assay [13] was -0.16 (inactive). Further, in [15], the differentiation response was -8.27% (inactive).

Turning to `NCCOc1ccccc1OCCN`, the percent of DMSO control GFP in assay [1] is 102% (inactive). In addition, the GFP response vs DMSO in [2] is 93.8% (inactive); in assay [4] it was 90.3% (inactive). The percent response of DMSO control in assay [3] was 102% (inactive). Further, the GFP response, % of DMSO in assay [5] was 99.9% (inactive). In addition, the double positive events in [6] worked out at 59.5%. Besides, the vesicle binding response in assay [6] is 208% (inactive). For the same molecule, the inhibition was -6.77% (inactive) in assay [7], -11.9% (inactive) in assay [10] and 11% (inactive) in assay [14]. The superoxide response (% of plate) in [8] is 91.8% (inactive). In addition, the aptamer binding inhibition in assay [9] was -6% (inactive). Also, the response in [11] was -1.26% (inactive). The binding (% of control) in assay [12] is 109% (inactive). Further, in assay [13], the efflux inhibition (fraction of control) was -0.2 (inactive). For the same molecule, the differentiation response in [15] is -26% (inactive).
